Screen size: about 50,000 compounds; about 800 (1.6%) showed an effect of 50% or more. For the sample, strong results were picked, then their nearest neighbours and some compounds at random.
Target: Bcl-2-like protein 10 (Homo sapiens) (UniProt Q9HD36)
Test: Phenotype converters, Bcl-B/TR3 peptide binding displacement, primary biochemical FP (AID 1240);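 note: 0% = Bcl-B with tracer peptide and DMSO and 100% = tracer peptide lacking Bcl-B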
Details: GST-Bcl-B / FITC-TR3 peptide fluorescence polarization; stronger effect = higher value; compound at 3.75 mg/L

Chain of Bcl-2-like protein 10 (Homo sapiens) (Q9HD36 whole entry, looked up): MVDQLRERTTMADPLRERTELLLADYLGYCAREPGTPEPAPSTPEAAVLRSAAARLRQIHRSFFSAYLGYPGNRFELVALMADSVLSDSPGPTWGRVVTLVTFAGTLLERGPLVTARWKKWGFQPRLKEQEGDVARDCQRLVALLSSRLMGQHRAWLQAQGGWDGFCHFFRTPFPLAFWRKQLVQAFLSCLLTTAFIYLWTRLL

SMILES	displacement [%]
COC1C(C)=CC(=O)N1Cc1ccccc1 (centres undefined)	4.4
O=C1c2ccccc2-c2onc3ccc(Nc4cccc([N+](=O)[O-])c4)c1c23	24.2
N#Cc1c(-c2ccccc2)cc(-c2ccc(Br)cc2)nc1N	8.8
Cc1cc(C)cc(N2C(=O)NC(=O)/C(=C\c3ccc(F)cc3)C2=O)c1	7.7
O=C(Nc1ccc(N2CCOCC2)cc1)c1ccc(-c2ccc(Cl)cc2Cl)o1	-4.5
CC(=O)Nc1ccc(NC(=O)CSc2ccccn2)cc1	-2.6
COc1ccc(/C=C2/SC(=O)N(CNc3ccc(Br)cc3C)C2=O)c(OC)c1	31.7
O=C1/C(=C/c2ccc(-c3cc(Cl)ccc3Cl)o2)SC(=S)N1Cc1ccco1	14.1
COc1ccc(Cl)cc1C(=O)Nc1ccc(C)cc1C	10.1
C/C=C/COC(=O)C1=C(C)NC(=O)NC1c1cc(Cl)c(O)c(OC)c1 (centres undefined)	8.4
CC(=O)C1=C(O)C(=O)N(CCN2CCNCC2)C1c1cccc(F)c1 (centres undefined)	-17.2
CCOC(=O)c1c[nH]c2cc(C(=O)OC)ccc2c1=O	-19.8
CC(O)c1cccc(NC(=O)c2nn3c(c2Cl)NC(c2ccco2)CC3C(F)(F)F)c1 (centres undefined)	-0.1
O=C(CSc1nc2ccccc2o1)NCc1ccco1	-19.3
C=CCN1C(=O)/C(=C\c2ccc(OCc3ccc(Br)cc3)c(OC)c2)SC1=S	-11.3
O=C(O)c1cccc2c1NC(c1cccc3ccccc13)C1CC=CC21 (centres undefined)	25.1
O=C(O)c1cccc2c1NC(c1ccc(Cl)cc1)C1CC=CC21 (centres undefined)	148
O=C(Nc1ccc(Br)cc1)C1C(c2ccccc2)=C1c1ccccc1	-6.7
Nc1nc(Nc2nc(N3CCCC3)cc(C(F)(F)F)n2)cc(C(F)(F)F)n1	12
Cc1nc(C)c(/C(O)=C/c2nc3ccccc3oc2=O)s1	-1.1
Cc1c(Cl)cccc1-c1ccc(/C=C/c2cc(C(F)(F)F)[nH]c(=O)n2)o1	-60.9
CCN1C(=O)c2cccc3c(NC(=O)c4ccc(S(=O)(=O)N(C)C)cc4)ccc1c23	84.1
CC1(C)CC(NC(=O)c2ccccc2F)CC(C)(C)N1	-12.3

SMILES	displacement [%]
CCOC(=O)C1=C(C)N=c2s/c(=C\c3ccc(C(=O)O)cc3)c(=O)n2C1c1ccc(OC)c(OC)c1 (centres undefined)	-22.8
CCc1ccc(OCC(=O)Nc2ccc(-c3nc4ccccc4o3)c(O)c2)cc1	0.8
Cc1ccc(-c2nnc3s/c(=C\c4ccccc4Cl)c(=O)n23)cc1	30.3
Cc1occc1C(=O)Nc1ccc(C(=O)O)cc1	-1.9
COc1ccc([N+](=O)[O-])cc1NCc1cccnc1	3.1
CN(C)c1ccc(CC2(CC(=O)c3ccccc3)C(=O)c3ccccc3C2=O)cc1	1.8
C/C(=N\N=C1\NC(=O)C(CC(=O)Nc2ccccc2C(F)(F)F)S1)c1ccco1 (centres undefined)	-7.9
CCCCOc1ccc(C=O)cc1OCC	-7.3
CCOc1cc(/C=C2\SC(=S)NC2=O)ccc1OC(C)=O	12
CC1CCC2(CC1)C(C#N)=C(SCC(N)=O)NC(=O)C2C#N (centres undefined)	-7.2
CCOc1ccc(/C=C2/SC(=S)NC2=O)c(OCC)c1	114
COc1cc(/C=C2\C(=O)NC(=O)N(c3ccc(C)cc3)C2=O)ccc1OCc1ccc([N+](=O)[O-])cc1	70
COc1ccc(Br)cc1/C=C/C(=O)Nc1nc2ccc(C)cc2s1	-22.6
COc1ccc(C(=O)N2CCN(c3cccc(C)c3C)CC2)cc1OC	2.4
O=C1N=C(N=Nc2c(O)[nH]c3ccccc23)S/C1=C/c1ccc(Br)cc1	8.9
CC(=O)/C=C/c1ccc(-c2cccc([N+](=O)[O-])c2)o1	-5.2
CCN1CCc2c(sc(NC(=O)Nc3ccc(Cl)c(Cl)c3)c2C(N)=O)C1	111
CCCOc1cccc(C(=O)Nc2ccc(F)c([N+](=O)[O-])c2)c1	13.4
CCc1ccc(C(=O)CC2(O)C(=O)Nc3ccc(Br)cc32)cc1 (centres undefined)	2.3
O=C(Cc1cccs1)NCC1CCCO1 (centres undefined)	14.5
O=c1/c(=C/c2ccc(-c3ccc(Cl)cc3)o2)sc2nc3ccccc3n12	10.9
O=C(NCCO)/C(=C/c1cccc([N+](=O)[O-])c1)NC(=O)c1cccs1	0
COc1ccc2c(c1)cc(C(=O)NN)n2C	67.4

SMILES	displacement [%]
CC1(C)Oc2ccc3ccc(=O)oc3c2/C(=C/N2CCOCC2)C1=O	-5.9
O=C(Nc1ccc(Cl)cc1)Nc1ccc([N+](=O)[O-])cc1Br	3.9
COC(=O)C1=NN(C(C)=O)C(O)(c2ccccc2)C1 (centres undefined)	2.1
Cc1nnc(C)n1/N=C/c1ccc(O)c(O)c1	15.9
CCOc1ccccc1NC(=O)C1CN(S(=O)(=O)c2ccccc2)CCN1S(=O)(=O)c1ccccc1 (centres undefined)	11.2
CC(=O)NCCN=Cc1cc2n(c1O)-c1ccccc1C2=O	167
O=C(/C=C/c1ccc(-c2ccc([N+](=O)[O-])cc2)o1)c1cc2ccccc2o1	190
COc1cc(/C=C2/SC(=S)N(C)C2=O)ccc1OCc1ccc(Br)cc1	88.9
O=C(O)/C=C\C(=O)Nc1ccccc1SC(F)(F)F	9.3
CCCC(=O)Nc1ccc2c(c1)Cc1ccccc1-2	-1.1
N#C/C(=N\Nc1ccccc1)c1nc(-c2ccc(F)cc2)cs1	127
CCc1ccc(-n2c(C)cc(/C=C3/NC(=O)NC3=O)c2C)cc1	-6.3
C#CCn1cc(/C=C(/C#N)C(=O)Nc2ccc(OCC)cc2)c2ccccc21	5.9
Cc1cc(C)c2c(N)c(C(=O)c3ccc(Br)cc3)sc2n1	-7.3
Cc1cc(OCC(=O)NC2C3CC4CC(C3)CC2C4)ccc1Br (centres undefined)	-6.7
CC(C)(C)NC(=O)c1cc2nc(-c3ccccc3)cc(C(F)(F)F)n2n1	13
COc1ccc(C/C(N)=N/OC(=O)c2ccccc2Cl)cc1	-0.1
CCOc1ccc(/C=C2/C(=O)NC(=O)N(c3ccc(C)cc3)C2=O)cc1	-9.7
CCOc1ccc(C2C(C(=O)/C=C/c3ccccc3)=C(O)C(=O)N2CCCCCC(=O)O)cc1 (centres undefined)	-1
O=C(COc1ccc([N+](=O)[O-])cc1)Nc1ccccn1	-10.4
COC(=O)c1cc(-c2ccc(OC)cc2)nc2ccc(Br)cc12	-4.1
Cc1ccc(-n2c(O)c(/C=N/n3cnnc3)c3ccccc3c2=O)cc1	5.8
Cc1ccc(-c2csc(/C(C#N)=C/c3sccc3C)n2)c(C)c1	69.3

Source: PubChem BioAssay AID1240 (Sanford-Burnham Center for Chemical Genomics, 2008)
